Screening data: PubChem BioAssay, National Center for Advancing Translational Sciences (NCATS)
A selection: hits, their analogues and other compounds. The true share with any hit is near 15%.
Pf growth 48h: inhibits P. falciparum growth in the first generation, 48 h; Potency, µM (titrated, usually from 28.7 µM), without a hit: top-dose activity change, negative = inhibition, most hits filed as inhibitors; AID 504832; 310,000 tested, 5.9% active; P. falciparum luciferase growth in erythrocytes, 48 h; further: potency means the concentration at half of the fitted maximal effect; on the % scale 0 is the no-effect control and ±100 the full control effect
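Luciferase-expressing parasites in RBCs, 2% Hct / 0.1% parasitemia final; RPMI 1640 + 0.5% Albumax; 37 C, 5% CO2, one generation; luminescence read-out, lower signal = inhibition.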
HCMV antiviral: human cytomegalovirus inhibition; 410,000 tested, 4.5% active; HFF cells, HCMV-luciferase reporter, 72 h; hits give low values; activity change, negative = inhibition, % at 57.5 µM; AID 1259415; in the data active means activity change below about -60%; inconclusive means no clear call, values can overlap the other calls; inactive means above about -39%; further: on the % scale 0 is the no-effect control and ±100 the full control effect
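After 16 h attachment at 37C, HFF cells received test compound and HCMV-luciferase (1 PFU/cell); reporter luminescence read 72 h later, data normalized against buffer-only and known inhibitor Salinomycin.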
Pf growth 96h: inhibits malaria parasite growth, 96 h | 320,000 tested, 6.9% active | Potency, µM (top dose mostly 28.7 µM), for the others: top-dose activity change, negative = inhibition, usual class: inhibitors | P. falciparum luciferase reporter growth, 96 h; further: potency means the concentration at half of the fitted maximal effect; on the % scale 0 is the no-effect control and ±100 the full control effect
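96 h incubation, 37 C, 5% CO2, of luciferase-reporter P. falciparum-infected RBCs (2% hematocrit, 0.05% parasitemia final) with test compounds; endpoint luminescence.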
Sm TGR block: inhibitors of Schistosoma mansoni thioredoxin glutathione reductase; Q962Y6; purified TGR, DTNB reduction, TNB absorbance 405 nm; Potency, µM (doses to about 114 µM), for inactives: top-dose activity change, negative = inhibition, usual class: inhibitors; 360,000 tested, 3% active; AID 485364; further: potency means the concentration at half of the fitted maximal effect; on the % scale 0 is the no-effect control and ±100 the full control effect; nearly all actives have a fitted effect of over 60% in size
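Kinetic colorimetric format: TGR-catalysed, NADPH-driven DTNB reduction monitored via TNB absorbance. Enzyme dispensed at 20 nM; compound exposure 15 min at room temperature before reaction start.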
HCV inh: inhibitors of hepatitis C virus infection; Potency, µM (doses to about 41.8 µM), inactives show at the highest dose activity change, negative = inhibition, most hits filed as inhibitors; 340,000 tested, 3.4% active; Huh7.5.1 HCVcc-Cre infection, luciferase reporter, 44 h; further: potency means the concentration at half of the fitted maximal effect; on the % scale 0 is the no-effect control and ±100 the full control effect
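Infectious HCV cell culture screen: compound-treated cells (1,000/well, pre-plated 4 h) are infected with HCVcc-Cre at roughly 0.5 moi and grown 44 h. Infection is quantified by luciferase signal after 15 min substrate incubation at room temperature.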
SARS PLpro yeast: SARS-CoV PLP inhibition in yeast; S. cerevisiae expressing SARS-CoV PLpro, growth rescue; Potency, µM (top dose mostly 32.9 µM), for the others: top-dose activity, positive = growth rescue, actives largely listed as activators; 330,000 tested, 0.19% active; calls by dose curve; further: potency means the concentration at half of the fitted maximal effect; 0% is about no effect; nearly all actives have a fitted effect of over 55% in size
Numbers without * were called inactive; ? = inconclusive; · = not tested or not shown; [ ] = remark or other dose. Unless noted, the call rests on the fitted dose curve; in most records, active means well fitted curve in the direction sought with a large enough effect; inconclusive means small, poorly fitted or top-dose-only effect, or another doubt; inactive means no such curve, though single readings can be large; an effect the other way counts as inactive or inconclusive.

SMILES	Pf growth 48h	HCMV antiviral	Pf growth 96h	Sm TGR block	HCV inh	SARS PLpro yeast
Cc1cc(NC(=O)CCN2C(=O)C3C4CCC(C4)C3C2=O)cc(C)c1Br (stereo not given)	-1.7%	-33.9	0.928µM*	-8.2%	?	21.0%
O=C(Nc1ccc(F)cc1)c1cc(S(=O)(=O)Nc2ccc(F)cc2)cs1	12.6%	-21.0	11.7µM*	17.4%	-1.7%	-2.7%
CCOc1ccccc1NC(=O)c1nnn(-c2ccc3c(c2)OCCO3)c1N	30.4%	?	?	11.4%	?	-20.9%
COc1cccc(-c2nnc(SCC(=O)N3CCCC3=O)n2-c2ccccc2)c1	27.6%	0.2	·	0.0%	16.3%	-0.2%
Cc1c2cnn(CC(=O)NCCCN3CC(C)CC(C)C3)c(=O)c2c(C)n1Cc1ccccc1Cl (stereo not given)	6.57µM*	-68.7*	5.8%	-8.5%	-18.7%	3.1%
Cn1nc(CC(=O)NC2CCCCCC2)c2ccccc2c1=O	·	-72.2*	9.8%	0.0%	3.16µM*	-16.5%
CCCC(=O)N/C(N)=N/c1nc(C)c2cc(C)ccc2n1	2.62µM*	-2.2	2.62µM*	17.0%	6.31µM*	-0.9%
O=C(COC(=O)c1cncc(Br)c1)NCc1cccs1	·	0.6	·	·	5.2%	-0.4%
COc1ccc(NC(=S)Nc2nc(CC(=O)Nc3ccccc3OC)cs2)cc1	-4.6%	?	55.3%	?	31.6µM*	-12.0%
CCCCCOc1ccc(NC(=O)C(=O)NCCCn2ccnc2)cc1	-10.6%	-19.7	·	-6.2%	?	4.9%
Cc1c(C(=O)N2CCN(C3CCS(=O)(=O)C3)CC2)oc2ccc(Cl)cc12 (stereo not given)	?	-16.8	3.1%	2.3%	1.7%	0.3%
C=CCCCCCCCCC(=O)OC	-11.0%	·	-0.8%	·	·	·
CCC(C)NC(=S)Nc1ccccc1 (stereo not given)	?	-5.6	?	11.3%	-8.8%	2.7%
CC(C)Oc1ccc(C(=O)Nc2ccc(S(=O)(=O)N3CCN(C)CC3)cc2)cc1	?	-39.9	?	?	-15.7%	-6.9%
Cc1ccc2cc(CCNC(=O)c3ccc(S(=O)(=O)N4CCOCC4)cc3)c(=O)[nH]c2c1C	?	46.4	11.7µM*	-1.4%	?	-4.6%
COc1ccccc1N1CCN(C(=O)c2nn(-c3ccc(C)cc3)c(=O)n(C)c2=O)CC1	·	8.7	·	-6.5%	·	·
COc1ccc(CCNC(=O)CN(c2cc(OC)ccc2OC)S(=O)(=O)c2ccccc2)cc1	9.28µM*	54.9	8.8%	0.1%	-1.2%	6.2%
CN(C)C(=O)CCc1ccc2c3c([nH]c2c1)[C@]1(CCC2CCCC2)[C@@H](C(=O)N2CCOCC2)C[C@H](CC(=O)NCc2cccc(C(F)(F)F)c2)C(=O)N1CC3	·	?	·	·	25.1µM*	2.5%
COc1ccc(C(=O)Nc2nc3c(s2)Cc2c(Br)ccc(OC)c2-3)cc1OC	·	-28.9	·	-18.5%	·	·
c1csc(C2C3=C(Nc4ncnn42)c2ccccc2OC3)c1 (stereo not given)	?	?	13.1µM*	44.7µM*	6.8%	-3.1%
COC(=O)C1=C(C(=O)OC)SC(=C2C(=S)C(C)(C)N(C(=O)CC(C)C)c3ccccc32)S1	·	-9.3	47.2%	-6.0%	24.6%	14.6%
CC(=O)Nc1ccc(NC(=O)c2cc(-c3ccc(F)cc3C)n[nH]2)cc1	·	-13.2	·	·	·	·
Cc1nn(CC(=O)O)c(=O)c2ccccc12	9.7%	5.2	·	0.7%	-3.5%	4.9%
COc1ccccc1OCC(=O)NCCSCc1ccccc1Cl	?	-35.1	22.0%	-1.9%	10.5%	-8.8%
Clc1cccc(Cl)c1NC1=NCCN1	-14.0%	·	12µM*	-7.5%	·	9.3%
SMILES	Pf growth 48h	HCMV antiviral	Pf growth 96h	Sm TGR block	HCV inh	SARS PLpro yeast
CCC(C)n1c(NC(=O)c2ccccc2)c(C#N)c2nc3ccccc3nc21 (stereo not given)	3.7µM*	-38.9	2.94µM*	-0.8%	?	-25.1%
CCN(C(=O)COC(=O)C(C)(C)Oc1ccc(Cl)cc1)c1c(N)n(Cc2ccccc2)c(=O)[nH]c1=O	·	-7.4	·	·	1.5%	·
COc1ccccc1/C=C/C(=O)OCC(=O)N1CCc2ccccc21	-22.4%	5.5	-16.2%	-13.7%	7.9%	1.4%
Cc1ccc(SCC(=O)Nc2cccc(-c3nnc(-c4ccco4)o3)c2)cc1	-91.5%	-98.6*	28.2%	-10.2%	-28.4%	-10.5%
Cc1cc(C(=O)CSc2nc(N)cc(=O)[nH]2)c(C)n1-c1ccc(OC(F)F)cc1	-9.5%	-106.3*	-16.5%	5.2%	?	2.7%
CCOc1cc(OCC)cc(C(=O)NCCN2CCC(n3c(=O)[nH]c4ccccc43)CC2)c1	·	-7.9	·	·	·	·
CCN1CCc2c(sc(NC(=O)c3cc4ccccc4cc3OC)c2C(N)=O)C1	9.28µM*	-113.4*	?	-1.6%	8.91µM*	-5.9%
CC(C)N1CCc2c(sc(NC(=O)c3ccco3)c2C(N)=O)C1	0.465µM*	-76.1*	?	50.1µM*	-12.3%	3.4%
CN(C)C(CNC(=O)C1CCN(C(=O)/C=C/c2ccccc2)CC1)c1ccccc1 (stereo not given)	-23.4%	-22.9	-29.7%	-25.5%	16.7%	3.3%
CN(N)c1nc(-c2ccccc2)cc(-c2ccccc2)n1	-10.3%	?	83.2%	-22.8%	?	2.3%
CCOC(=O)CNC(=O)CSc1nnc(-c2ccco2)n1N	23.3%	-14.3	?	-12.7%	13.2%	0.3%
O=C1CN(Cc2ccccc2)C(=NCc2ccco2)S1	1.85µM*	8.5	-3.8%	5.5%	6.6%	-1.8%
COC(=O)c1ccc(Cn2c(SCc3ccccc3)nc3ccncc32)cc1	·	22.0	·	-2.1%	·	·
Cc1cc(C)cc(N(C(=O)c2sc(C)nc2C)C(C(=O)NCc2ccco2)c2ccccc2)c1 (stereo not given)	?	?	11.7µM*	-12.3%	22.6%	1.6%
COc1ccc(-c2cc(NC=O)c3ncc(-c4cc(OC)c(OC)c(OC)c4)n3c2)cc1	·	-80.7*	·	·	·	·
Cc1cc(N2CCN(C)CC2)nc2ccc(NC(=O)CCC(=O)NCCc3ccc(Cl)cc3)cc12	11.7µM*	-19.9	10.8%	1.7%	5.1%	0.0%
COc1cccc(N2C(=O)C(Cc3c[nH]c4ccccc34)NC2=S)c1 (stereo not given)	-13.2%	6.3	-25.9%	-12.2%	1.3%	-5.3%
CCC(=O)OCCNc1cc(Sc2nc3ccccc3[nH]2)c2nonc2c1[N+](=O)[O-]	-13.7%	-11.4	?	0.562µM*	?	-7.6%
CC(C)CC1C(=O)N(Cc2cn(Cc3ccco3)nn2)CCS(=O)(=O)N1Cc1ccc(-c2ccccc2)cc1 (stereo not given)	·	-14.2	·	·	·	·
Nc1c(-c2ccc(Cl)cc2)cnn1-c1cccc(C(F)(F)F)c1	94.4%	0.9	135.9%	12.9%	-17.5%	1.7%
CCC1=C(OC(=O)N(CC)CC)N2C(=O)OC(=NCCc3c[nH]c4ccccc34)[C@]2(Cc2ccccc2)[C@H]2C1=CC[C@H]1C(=O)NC(=O)[C@H]12	?	74.0	11.7µM*	-1.0%	-1.8%	1.9%
